PubChem BioAssay (EPA / NIEHS)
Calls of active or inactive are those of the source. Rule for the calls: active = hit-call score of the fitted dose curve at least 0.9, where 1 is the maximum; inactive = score below 0.9.

Assays:
[1] = BSK_3C_SRB: Viability Assessment in the BioMAP Diversity Plus: 3C Assay (AID 2283023); details: primary human endothelial cells (HUVEC);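 note: fitted both ways against DMSO so a hit may be signal rise or drop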
Outline: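 Human umbilical vein endothelial cells in the 3C system, treated 24 h. Total protein measured by 0.1% sulforhodamine B staining after 10% TCA fixation, read at 560 nm; bidirectional fit versus DMSO.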

[2] = read-out: Matrix Metallopeptidase 1 (MMP1), MMP1 (gene 4312); assay: BSK_BE3C_MMP1: BioMAP Diversity Plus: BE3C Assay for Matrix Metallopeptidase 1 (MMP1) Biomarker Activity (AID 2283024); details: primary human bronchial epithelial cells; actives raise or lower the signal
Outline: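 ELISA measurement of MMP-1 after 24 h compound exposure of primary human bronchial epithelial cells. Changes in either direction fitted relative to DMSO; parallel SRB staining checked overt cytotoxicity.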

[3] = BSK_3C_Vis: BioMAP Diversity Plus: 3C Assay for Morphology Visualization (AID 2283025); details: primary human endothelial cells (HUVEC);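 note: fitted both ways so gain or loss versus DMSO counts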
Outline: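 Light-microscopy visualization of HUVEC cultures at 24 h post-treatment, with DMSO as baseline for bidirectional fitting.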

[4] = read-out: Pselectin, SELP (gene 6403); assay: BSK_4H_Pselectin: BioMAP Diversity Plus: 4H Assay for Pselectin Biomarker Activity (AID 2283026); details: primary human endothelial cells (HUVEC); actives raise or lower the signal
Outline: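 ELISA of surface P-selectin on HUVEC, 24 h after dosing, with parallel SRB staining (0.1% after 10% TCA fixation, 560 nm) for overt cytotoxicity. Activity fitted in both directions relative to DMSO.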

[5] = BSK_4H_SRB: Viability Assessment in the BioMAP Diversity Plus: 4H Assay (AID 2283027); details: primary human endothelial cells (HUVEC);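 note: cells exposed to compound for 24 h before staining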
Outline: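 Cytotoxicity readout: sulforhodamine B (0.1%) staining of total protein after 10% TCA fixation, measured at 560 nm in human umbilical vein endothelium at 24 h. DMSO set the baseline; fitting was bidirectional.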

[6] = BSK_BE3C_SRB: Viability Assessment in the BioMAP Diversity Plus: BE3C Assay (AID 2283028); details: primary human bronchial epithelial cells
Outline: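 Human bronchial epithelial primary cells in confluent culture, 24 h after chemical dosing; total protein by 0.1% SRB staining after 10% TCA fixation, read at 560 nm. Bidirectional fitting versus DMSO baseline.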

[7] = read-out: Thrombomodulin, THBD (gene 7056); assay: BSK_3C_Thrombomodulin: BioMAP Diversity Plus: 3C Assay for Thrombomodulin Biomarker Activity (AID 2283029); details: primary human endothelial cells (HUVEC); actives raise or lower the signal
Outline: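 ELISA measurement of thrombomodulin on HUVEC surface 24 h after chemical dosing; activity fitted in both directions relative to DMSO vehicle.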

[8] = read-out: Urokinase-type plasminogen activator receptor (uPAR), PLAUR (gene 5329); assay: BSK_4H_uPAR: BioMAP Diversity Plus: 4H Assay for Urokinase-type plasminogen activator receptor (uPAR) Biomarker Activity (AID 2283030); details: primary human endothelial cells (HUVEC); actives raise or lower the signal
Outline: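 Human umbilical vein endothelial cells in the 4H system, 24 h after chemical dosing. Cell-surface uPAR measured by ELISA, fitted in both directions versus DMSO; cytotoxicity checked by SRB total protein in parallel cultures.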

[9] = read-out: Vascular endothelial growth factor receptor 2 (Homo sapiens) (UniProt P35968); assay: BSK_4H_VEGFRII: BioMAP Diversity Plus: 4H Assay for Vascular endothelial growth factor receptor 2 (VEGFR2) Biomarker Activity (AID 2283031); details: primary human endothelial cells (HUVEC); actives raise or lower the signal
Outline: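 Primary human umbilical vein endothelial cells (4H system), 24 h exposure; cell-surface VEGFR2 measured by ELISA. Bidirectional fitting versus DMSO; cytotoxicity checked in parallel by SRB total-protein staining.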

[10] = read-out: Human Leukocyte Antigen - DR isotype (HLADR), HLA-DRA (gene 3122); assay: BSK_BE3C_HLADR: BioMAP Diversity Plus: BE3C Assay for Human Leukocyte Antigen - DR isotype (HLADR) Biomarker Activity (AID 2283032); details: primary human bronchial epithelial cells; actives raise or lower the signal
Outline: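 Cell-surface HLA-DR ELISA readout at 24 h after dosing in the BE3C primary human lung bronchial epithelial system; gain or loss of signal against DMSO, with parallel sulforhodamine B staining of total protein for overt cytotoxicity.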

[11] = read-out: Vascular cell adhesion molecule 1 (VCAM1), VCAM1 (gene 7412); assay: BSK_4H_VCAM1: BioMAP Diversity Plus: 4H Assay for Vascular cell adhesion molecule 1 (VCAM1) Biomarker Activity (AID 2283033); details: primary human endothelial cells (HUVEC); actives raise or lower the signal
Outline: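 VCAM-1 ELISA read 24 h after chemical dosing of HUVEC in the BioMAP 4H system, with gain or loss of signal fitted relative to DMSO. Parallel SRB staining (560 nm) checked overt cytotoxicity.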

[12] = read-out: Interferon-gamma inducible Protein 10 (IP10), CXCL10 (gene 3627); assay: BSK_BE3C_IP10: BioMAP Diversity Plus: BE3C Assay for Interferon-gamma inducible Protein 10 (IP10) Biomarker Activity (AID 2283034); details: primary human bronchial epithelial cells; actives raise or lower the signal
Outline: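 IP-10 quantified by ELISA in human primary bronchial epithelial cell cultures at 24 hours post-dosing. Gain or loss of signal fitted relative to DMSO; parallel SRB staining assessed overt cytotoxicity.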

[13] = read-out: Monokine induced gamma interferon (MIG), CXCL9 (gene 4283); assay: BSK_BE3C_MIG: BioMAP Diversity Plus: BE3C Assay for Monokine induced gamma interferon (MIG) Biomarker Activity (AID 2283035); details: primary human bronchial epithelial cells; actives raise or lower the signal
Outline: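 hu bronchial epithelial 1° cells, 24 h cpd; MIG by ELISA; bidirectional fit, DMSO = baseline.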

[14] = read-out: Transforming growth factor beta 1 (TGFb1), TGFB1 (gene 7040); assay: BSK_BE3C_TGFb1: BioMAP Diversity Plus: BE3C Assay for Transforming growth factor beta 1 (TGFb1) Biomarker Activity (AID 2283036); details: primary human bronchial epithelial cells; actives raise or lower the signal
Outline: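 ELISA readout of TGF-b1 from human lung bronchial epithelial primary cells, taken 24 h post-treatment. Gain or loss of signal fitted relative to DMSO baseline, with parallel SRB staining for overt cytotoxicity.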

[15] = read-out: Plasminogen activator inhibitor-1 (PAI1), SERPINE1 (gene 5054); assay: BSK_BE3C_PAI1: BioMAP Diversity Plus: BE3C Assay for Plasminogen activator inhibitor-1 (PAI1) Biomarker Activity (AID 2283037); details: primary human bronchial epithelial cells; actives raise or lower the signal
Outline: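 PAI-1 was measured by ELISA in human primary bronchial epithelial cultures 24 h after chemical dosing, with cytotoxicity checked by SRB total-protein staining in parallel cultures. Activity was fitted in both directions relative to DMSO.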

[16] = read-out: urokinase plasminogen activator (uPA), PLAU (gene 5328); assay: BSK_BE3C_uPA: BioMAP Diversity Plus: BE3C Assay for urokinase plasminogen activator (uPA) Biomarker Activity (AID 2283038); details: primary human bronchial epithelial cells; actives raise or lower the signal
Outline: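 Primary human bronchial epithelial cells, uPA measured by ELISA 24 h after dosing. Bidirectional change relative to DMSO; cytotoxicity checked in parallel cultures by sulforhodamine B total-protein staining.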

[17] = read-out: Urokinase-type plasminogen activator receptor (uPAR), PLAUR (gene 5329); assay: BSK_BE3C_uPAR: BioMAP Diversity Plus: BE3C Assay for Urokinase-type plasminogen activator receptor (uPAR) Biomarker Activity (AID 2283039); details: primary human bronchial epithelial cells; actives raise or lower the signal
Outline: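 uPAR levels were measured by ELISA after 24 h compound treatment of primary human bronchial epithelial cells, fitted in both directions relative to DMSO. Parallel SRB staining served as the cytotoxicity read-out.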

[18] = read-out: Interleukin-6 (IL6), IL6 (gene 3569); assay: BSK_CASM3C_IL6: BioMAP Diversity Plus: CASM3C Assay for Interleukin-6 (IL6) Biomarker Activity for (AID 2283040); details: primary human coronary artery smooth muscle cells; actives raise or lower the signal
[19] = read-out: Tissue plasminogen activator (tPA), PLAT (gene 5327); assay: BSK_BE3C_tPA: BioMAP Diversity Plus: BE3C Assay for Tissue plasminogen activator (tPA) Biomarker Activity (AID 2283041); details: primary human bronchial epithelial cells; actives raise or lower the signal
Outline: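 tPA measured by ELISA 24 h after dosing human primary bronchial epithelial cells (BE3C system). Changes in either direction were fitted against DMSO. Parallel cultures were stained with SRB to flag overt cytotoxicity.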

[20] = read-out: Interleukin-8 (IL8), CXCL8 (gene 3576); assay: BSK_CASM3C_IL8: BioMAP Diversity Plus: CASM3C Assay for Interleukin-8 (IL8) Biomarker Activity (AID 2283042); details: primary human coronary artery smooth muscle cells; actives raise or lower the signal;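 note: IL-8 protein level quantified by ELISA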

Measured: AC50

CNCc1ccc(NC(=O)c2c[nH]c3c2C(=O)CCC3)cc1
inactive: [1] | [2] | [3] | [4] | [5] | [6] | [7] | [8] | [9] | [10] | [11] | [12] | [13] | [14] | [15] | [16] | [17] | [18] | [19] | [20]

O=C(OC[C@H]1O[C@@H](OC(=O)c2cc(O)c(O)c(OC(=O)c3cc(O)c(O)c(O)c3)c2)[C@H](OC(=O)c2cc(O)c(O)c(OC(=O)c3cc(O)c(O)c(O)c3)c2)[C@@H](OC(=O)c2cc(O)c(O)c(OC(=O)c3cc(O)c(O)c(O)c3)c2)[C@@H]1OC(=O)c1cc(O)c(O)c(OC(=O)c2cc(O)c(O)c(O)c2)c1)c1cc(O)c(O)c(OC(=O)c2cc(O)c(O)c(O)c2)c1
active: [1] 9.7 µM | [2] 10.8 µM | [4] 6.1 µM | [8] 3.15 µM | [10] 8.27 µM | [11] 9.44 µM | [12] 9.85 µM | [13] 10.2 µM | [14] 9.35 µM | [16] 1.87 µM | [17] 4.13 µM | [19] 1.45 µM
inactive: [3] | [5] | [6] | [7] | [9] | [15] | [18] | [20]

Nc1nc2ncc(CNc3ccc(C(=O)N[C@@H](CCC(=O)O)C(=O)O)cc3)nc2c(=O)[nH]1
inactive: [1] | [2] | [3] | [4] | [5] | [6] | [7] | [8] | [9] | [10] | [11] | [12] | [13] | [14] | [15] | [16] | [17] | [18] | [19] | [20]

CN(C)c1ccc(Cc2ccc(N(C)C)cc2)cc1
active: [2] 12.6 µM | [4] 32.8 µM | [10] 36.3 µM | [12] 28.8 µM
inactive: [1] | [3] | [5] | [6] | [7] | [8] | [9] | [11] | [13] | [14] | [15] | [16] | [17] | [18] | [19] | [20]

CCCCC(CC)COC(=O)CCCCCCCCC(=O)OCC(CC)CCCC (stereo not given)
inactive: [1] | [2] | [3] | [4] | [5] | [6] | [7] | [8] | [9] | [10] | [11] | [12] | [13] | [14] | [15] | [16] | [17] | [18] | [19] | [20]

C=CCCCCCCCCC(=O)O
inactive: [1] | [2] | [3] | [4] | [5] | [6] | [7] | [8] | [9] | [10] | [11] | [12] | [13] | [14] | [15] | [16] | [17] | [18] | [19] | [20]

CC/C(=C\C(=N/O)C(N)=O)C(C)[N+](=O)[O-] (stereo not given)
active: [12] 29.8 µM
inactive: [1] | [2] | [3] | [4] | [5] | [6] | [7] | [8] | [9] | [10] | [11] | [13] | [14] | [15] | [16] | [17] | [18] | [19] | [20]

COC(=O)c1ccccc1O
inactive: [1] | [2] | [3] | [4] | [5] | [6] | [7] | [8] | [9] | [10] | [11] | [12] | [13] | [14] | [15] | [16] | [17] | [18] | [19] | [20]

Cc1c(-c2cccnc2)c2ccccc2n1CCCCC(=O)O
inactive: [1] | [2] | [3] | [4] | [5] | [6] | [7] | [8] | [9] | [10] | [11] | [12] | [13] | [14] | [15] | [16] | [17] | [18] | [19] | [20]

CC(C)CCCCCCCOC(=O)CCCCC(=O)OCCCCCCCC(C)C
inactive: [1] | [2] | [3] | [4] | [5] | [6] | [7] | [8] | [9] | [10] | [11] | [12] | [13] | [14] | [15] | [16] | [17] | [18] | [19] | [20]

CCOCCOCCOCCO
inactive: [1] | [2] | [3] | [4] | [5] | [6] | [7] | [8] | [9] | [10] | [11] | [12] | [13] | [14] | [15] | [16] | [17] | [18] | [19] | [20]

CC(C)(O)c1coc(S(=O)(=O)NC(=O)Nc2c3c(cc4c2CCC4)CCC3)c1
inactive: [1] | [2] | [3] | [4] | [5] | [6] | [7] | [8] | [9] | [10] | [11] | [12] | [13] | [14] | [15] | [16] | [17] | [18] | [19] | [20]

O=C1OC(=O)C2C3C=CC(C3)C12 (stereo not given)
inactive: [1] | [2] | [3] | [4] | [5] | [6] | [7] | [8] | [9] | [10] | [11] | [12] | [13] | [14] | [15] | [16] | [17] | [18] | [19] | [20]
